The campaign covered roughly 1,200 compounds. About 160 (13%) were called active. Not shown: some 31% with an inconclusive outcome. Calls follow the shape of the dose curve; as a rule, active = well fitted inhibition curve with a large enough effect; inconclusive = small, poorly fitted or top-dose-only effect; inactive = no such curve, though single readings can be large or run the other way. Only a sample is shown. A call without a number means that no potency is given here.
molecular target: Inositol hexakisphosphate kinase 1 (Homo sapiens) (UniProt Q92551); experiment: Confirmatory qHTS assay for small molecule inhibitors of Inositol hexaphosphate kinase 1 (IP6K1); settings: recombinant IP6K1 kinase, ADP-Glo luminescence, 2 h; series mostly up to 49 µM; also: nearly all actives have a fitted effect of over 65% in size
Sequence (Q92551 whole entry, looked up): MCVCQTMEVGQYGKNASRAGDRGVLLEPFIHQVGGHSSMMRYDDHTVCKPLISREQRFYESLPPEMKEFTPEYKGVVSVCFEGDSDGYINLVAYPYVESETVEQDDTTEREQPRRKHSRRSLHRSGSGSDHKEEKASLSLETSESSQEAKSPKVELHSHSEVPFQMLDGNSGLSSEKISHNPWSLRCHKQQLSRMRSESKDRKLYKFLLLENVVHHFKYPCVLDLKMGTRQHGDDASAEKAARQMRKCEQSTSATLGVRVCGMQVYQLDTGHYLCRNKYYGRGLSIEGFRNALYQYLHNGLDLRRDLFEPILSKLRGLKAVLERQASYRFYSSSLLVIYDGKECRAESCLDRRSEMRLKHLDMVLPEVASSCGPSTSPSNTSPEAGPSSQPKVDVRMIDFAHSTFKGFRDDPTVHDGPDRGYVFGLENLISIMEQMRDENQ
Source text: Assay Provider: Huijun Wei, M.S., Ph.D. School of Medicine, Johns Hopkins University, Baltimore, MD Inositol hexakisphosphate kinases (IP6Ks) catalyze pyrophosphorylation of inositol hexakisphosphate (IP6) into inositol 5-diphospho-1,2,3,4,6-pentakisphosphate (IP7), which is involved in numerous areas of cell physiology including glucose homeostasis, blood coagulation and neurological development. Inhibition of IP6Ks may be effective for the treatment of Type II diabetes, thrombosis, and psychiatric disorders. We performed a quantitative high throughput screen (qHTS) of 158,410 compounds for IP6K1 inhibitors using ankinase activity ADP-Glo Max assay. […] Medicinal chemistry SAR efforts in three chemical series identified potent IP6K1 inhibitors, which were further validated in an orthogonal LC-MS IP7 analysis.
PROTOCOL TABLE SEQUENCE No. (e.g., 1, 2, 3, etc.); […] (e.g., Cells, Incubation, Reagent, etc.); VALUE and DESCRIPTION. 1. Reagent, 3 uL of 1.3 mM ATP and 130 uM IP6 mixture in assay buffer was dispensed to a white, 1536-well assay plate. 2. Compound, 23 nL of compounds of the top two doses (57.5 uM and 19.1 uM final concentration) of the libraries were dispensed into the mixture using the Kalypsis pintool. 3. Reagent, 1 uL of 2.4 uM IP6K1 was dispensed to the assay plates. 4. Incubation, 2 hr incubation at room temperature. 5. Reagent, 2 uL of ADP-Glo reagent was added to the wells. 6. Incubation, 1 hr incubation at room temperature. 7. Reagent, 4 uL or ADP-Glo substate was added to the wells. 8. Incubation, 45 min incubation at room temperature. 9. Detection, luminescence signal was detected using the ViewLux microplate imager (PerkinElmer).
Potency is read from the fitted curve at half-maximal effect.

Compound | Potency
CCOC(=O)c1ccc(NC(=O)CCS(=O)(=O)c2ccc(C)cc2)cc1 | inactive
CC(C)(C)OC(=O)N1CCC(c2c(C(=O)N3CCc4ccccc4C3)cnn2-c2ccc(F)cc2)CC1 | inactive
COc1c(C)cnc(CN(C)C(=O)C2CC(=O)N(C3CCCC3)C2)c1C (centres undefined) | inactive
CCOc1ncccc1C(=O)N1CCN(Cc2ccccc2)CC(O)C1 (centres undefined) | inactive
CCOc1ccccc1NC(=O)C1CCCN(S(=O)(=O)c2cn(C)cn2)C1 (centres undefined) | inactive
O=c1ncn(Cc2ccccc2)c2ccc(-c3ccoc3)nc12 | inactive
O=C(OCCN1CCOCC1)c1cccnc1Nc1cccc(C(F)(F)F)c1 | inactive
COc1ccccc1N1CCN(S(=O)(=O)CCNC(=O)COc2ccc(F)cc2)CC1 | inactive
Cc1ccc(-c2cc(C(=O)Oc3ccccc3Cl)no2)cc1C | inactive
Cc1ccc(CNC(=O)CCc2c(C)nc3c(c(C)nn3-c3ccccc3)c2C)cc1 | inactive
CO[C@H]1C=CO[C@@]2(C)Oc3c(C)c(O)c4c(O)c(c(/C=N/N5CCN(C)CC5)c(O)c4c3C2=O)NC(=O)/C(C)=C\C=C[C@H](C)[C@H](O)[C@@H](C)[C@@H](O)[C@@H](C)[C@H](OC(C)=O)[C@@H]1C | inactive
Cc1ccncc1C(=O)N1CCC2(CC1)CC(c1ccccc1)C(=O)N2C (centres undefined) | inactive
CCc1ccccc1N1CC(c2nc3ccccc3n2CCCCOc2ccccc2)CC1=O (centres undefined) | inactive
C(=C\c1ccccc1)/CN1CCN(c2nccc(-c3cccnc3)n2)CC1 | inactive
Cc1cc(C)c(/C=C2\C(=O)Nc3ccccc32)[nH]1 | inactive
COc1cc(NC(=O)Nc2cccc(CNC(=O)O[C@H]3CCOC3)c2)ccc1-c1cnco1 | 8.2 µM (active)
CCc1ccccc1N1C(=O)CN(S(=O)(=O)CC)CC1(C)C(=O)NC1CCCCC1 (centres undefined) | inactive

Compound | Potency
Cc1ccc(-c2onc(C)c2C)cc1S(=O)(=O)Nc1ccccn1 | inactive
CCOc1cccc2c1N[C@@H](c1ccc(C(=O)O)cc1)[C@H]1CC=C[C@@H]21 | 20.6 µM (active)
O=c1c2ccccc2n(Cc2cccc(Cl)c2)c(=O)n1Cc1ccccc1 | inactive
Cc1ccc(-c2nnc3ccc(-c4ccoc4)nn23)nc1 | inactive
Cc1ccc2c(c1)N(CC(=O)NCCCN1CCCCC1)C(=O)c1cccnc1O2 | inactive
CC1(C)CN(C(=O)c2ccc(-c3cccc4nc(NC(=O)C5CC5)nn34)cc2)C1 | inactive
CN(C)[C@@H]1C(=O)C(C(N)=O)=C(O)[C@@]2(O)C(=O)C3=C(O)c4c(O)ccc(Cl)c4[C@@H](O)[C@H]3C[C@@H]12 | inactive
CCOC(=O)c1ccc(CSc2nnc3cc(C)c4ccccc4n23)cc1 | inactive
CCOC(=O)c1cc2c(=O)n3ccccc3nc2n(Cc2ccco2)c1=NC(=O)c1ccc(F)cc1 | inactive
CC1=C(C(=O)Nc2ccccc2Cl)C(c2cccs2)n2ncnc2N1 (centres undefined) | inactive
O=c1cc(-c2cccnc2)oc2c(-c3ccccc3O)nccc12 | inactive
C#C[C@]1(O)CC[C@H]2[C@@H]3CCC4=C/C(=N/O)CC[C@@H]4[C@H]3CC[C@@]21CC | 1.84 µM (active)
COc1ccc(C2Cn3nnc(C(=O)N4CCN(C(=O)c5ccc(C)cc5C)CC4)c3CO2)cc1 (centres undefined) | inactive
Cc1ccc(NC(=O)c2cc(S(=O)(=O)NCCC3=CCCCC3)ccc2F)cc1C | inactive
COc1ccc2ncc3c(-c4ccc(C)c(C)c4)nn(CC(=O)NC4CCCC4)c3c2c1 | inactive
CCCS(=O)(=O)c1ncc(Cl)c(C(=O)Nc2scc(-c3ccccc3)c2C(=O)OCC)n1 | inactive
Cc1cccc(C(=O)N2CCC3(CC2)CC(c2ccccc2)CN(C)C3)n1 (centres undefined) | inactive

— PubChem BioAssay AID1645852 (National Center for Advancing Translational Sciences (NCATS), 2021)
